Rows were chosen to be rich in hits. Some 20% of all compounds tested hit in one or more screens of this group.
HCMV antiviral = blocks human cytomegalovirus replication; HFF cells, HCMV-luciferase reporter, 72 h; stronger effect = lower value; activity change, negative = inhibition, % at 57.5 µM; hit rate 4.5% among 410,000; AID 1259415; in the data active = activity change below about -60%; inconclusive = no clear call, values can overlap the other calls; inactive = above about -39%; also: % is scaled to controls: 0 for no effect and ±100 for the full control effect
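Cell-based, HFFs, 1000 cells/well, 16 h 37C; cpds in DMSO + HCMV-luc, MOI 1 PFU/cell; 72 h 37C; OneGlo luminescence after 5 min RT; norm. to buffer vs Salinomycin 10uM.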
Pf growth 48h = P. falciparum growth inhibition at 48 hours (one generation). P. falciparum luciferase growth in erythrocytes, 48 h. Potency, µM (doses to about 28.7 µM), for inactives: at the top dose activity change, negative = inhibition, actives largely listed as inhibitors. hit rate 5.9% among 310,000; also: potency is read from the fitted curve at half-maximal effect; % is scaled to controls: 0 for no effect and ±100 for the full control effect
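Cell-based growth assay: transgenic P. falciparum expressing firefly luciferase, cultured in red cells within RPMI 1640 containing 0.5% w/v Albumax, 24 mM bicarbonate and gentamycin. A drop in luciferase activity indicates inhibition.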
Shiga inhibitor = inhibitors of Shiga toxin in Vero cells. hit rate 9.2% among 290,000. inhibition, % at 38.7 µM. AID 2315. Vero cells, Shiga toxin protein synthesis inhibition reporter; in the data active = inhibition mostly above about 28%, no sharp cut-off; inactive = mostly below about 43%; also: 0% is about no effect
Pf growth 96h = P. falciparum growth inhibition at 96 hours. hit rate 6.9% among 320,000. Potency, µM (titrated, usually from 28.7 µM), for the others: at the top dose activity change, negative = inhibition, actives largely listed as inhibitors. P. falciparum luciferase reporter growth, 96 h; also: potency is read from the fitted curve at half-maximal effect; % is scaled to controls: 0 for no effect and ±100 for the full control effect
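Readout is luminescence from an integrated firefly luciferase in P. falciparum. Red cells, 2% hematocrit and 0.05% parasitemia final, were cultured with compound through two parasite generations (96 hours) at 37 C, 5% CO2.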
Cycloheximide cs = counter-screen for Shiga toxin inhibitors: cycloheximide protein synthesis inhibition | cell reporter, cycloheximide protein synthesis inhibition counterscreen | max response, % | hit rate 12% among 300,000 | AID 2314; in the data active = max response mostly above about 13%, no sharp cut-off; inactive = mostly below about 14%; also: read at 38.3 µM for the half of the compounds with a filed dose; 0% is about no effect
Starred values were filed as active, the others as inactive; ? = inconclusive; nt = no result shown. Unless noted, calls follow the shape of the dose curve; as a rule, active = well fitted inhibition curve with a large enough effect; inconclusive = small, poorly fitted or top-dose-only effect, or another doubt; inactive = no such curve, though single readings can be large or run the other way.

SMILES	HCMV antiviral	Pf growth 48h	Shiga inhibitor	Pf growth 96h	Cycloheximide cs
C(=N\n1cnnc1)/c1ccc(OCc2ccccc2)cc1	-9	?	62	31%	24*
O=c1oc2c(CN3CCCCC3)c(O)ccc2cc1-c1nc2ccccc2[nH]1	29	?	13	10µM*	12*
Cc1cc(C)n2nc(C(=O)N3CCN(c4ccc([N+](=O)[O-])cc4)CC3)nc2n1	-11	?	15	5.9µM*	-3
Cc1cccc(-n2c(Cc3ccccc3)nnc2SCc2nc(-c3cccs3)no2)c1	-11	nt	nt	nt	nt
CCC(C(=O)NCCc1cc(OC)ccc1OC)n1nc(C)c2c(C)n(-c3ccccc3)nc2c1=O (stereo unspecified)	-24	nt	nt	nt	nt
CCOC(=O)c1ccc(NC(=O)c2cnc(N3CCCC3)nc2C)cc1	-12	nt	nt	nt	nt
CC(=O)N1N=C(c2ccco2)CC1c1ccc(Br)cc1 (stereo unspecified)	-4	6%	11	10µM*	1
CCOC(=O)C1CCN(C(=O)c2cc3c(=O)n4ccccc4nc3n2C)CC1	36	1%	-4	-9%	1
Cc1ccnc(NS(=O)(=O)Cc2ccccc2)c1	27	36%	2	-22%	10
COc1cc(/C=N/Nc2ccccn2)ccc1OCC(C)C	-23	26%	62*	?	34*
CCN1C(=NCCc2ccccn2)N[C@@H](c2cccc(C(F)(F)F)c2)C(C(=O)OC)=C1C	82	?	10	121%	-3
CCOC(=O)c1c(C)[nH]c(C(=O)Nc2cc(OCC)c(N3CCOCC3)cc2OCC)c1C	74	2.9µM*	nt	15µM*	nt
COc1ccc(Cn2c(C3CC3)nc3ccc(NC(C)=O)cc3c2=O)cc1	157	109%	121*	?	57*
COc1ccc(CC(=O)N/N=C(\C)CC(=O)Nc2ccc3c(c2)OCCO3)cc1OC	-18	52%	-2	?	-3
O=C1c2ccccc2NC(c2ccccc2)N1Cc1ccco1 (stereo unspecified)	-14	-14%	19	-6%	-3
COC(=O)c1c(Cl)c2n3ccccc3c(C)c(-c3ccccc3)c-2c1C(=O)OC	90	?	-4	10µM*	-3
Cc1ccc(C2C(=O)c3ccccc3C2=O)cc1	70	-5%	11	-7%	19*
COc1ccc(CN2CCNC(=O)C2CC(=O)N2CCCCO2)c(OC)c1 (stereo unspecified)	-13	30%	-2	5%	-3
C/C(CC(c1ccccc1)c1c(O)c2ccccc2oc1=O)=N\NC(N)=S (stereo unspecified)	48	?	26	10µM*	-1
CCC(=O)OC1=CN(Cc2ccccc2)S(=O)(=O)c2ccccc21	7	nt	nt	nt	nt
COC(=O)c1c(-c2ccccc2)csc1NC(=O)c1c(-c2ccccc2)noc1C	-79*	13µM*	11	?	2
CCOC1=C2[C@@H](CN(S(=O)(=O)c3ccccc3C)[C@H]2c2ccc(Cl)cc2)[C@H]2C(=O)N(c3ccccc3)C(=O)[C@H]2C1	-25	nt	nt	nt	nt
CC(=O)OCCCn1c(C)[n+](C)c2cc(Cl)c(Cl)cc21	-34	5.2µM*	-2	37%	-2
Cc1[nH]n(-c2ccccc2)c(=O)c1N=Nc1cccc([N+](=O)[O-])c1	191	49%	-6	67%	1
Clc1ccc(CNCc2cccs2)cc1Cl	?	17%	29	?	19
SMILES	HCMV antiviral	Pf growth 48h	Shiga inhibitor	Pf growth 96h	Cycloheximide cs
Cc1cc([N+](=O)[O-])nn1CC(=O)NCc1cccs1	?	31%	-14	8.3µM*	-3
CC1CCCC(C)N1/N=C/c1cc(Br)c(O)c(Br)c1 (stereo unspecified)	17	17%	2	26%	-4
COc1ccc(Nc2ncccc2C(=O)O)cc1	67	144%	112*	nt	47*
Cc1cc(C(=O)NC2CCCC2)on1	20	-3%	14	-2%	-1
CC[C@@]1(c2ccccc2OC)C(=O)N(C(=O)OC)N1C(=O)OC	nt	-20%	24*	?	25*
CCOC(=O)C(=O)Nc1ccc(OCc2ccccc2)cc1	-18	18%	-4	19%	3
Fc1cccc2sc(Nc3nc4cc5c(cc4s3)OCO5)nc12	21	121%	116*	117%	70*
Cc1ccc(-c2nnn(CC(=O)N(CC(=O)NCc3ccccc3)c3cccc(C)c3C)n2)o1	16	15µM*	-2	?	-3
Cc1ccsc1C(=O)Nc1nc2ccccc2[nH]1	55	152%	75*	-99%	28*
Cc1nnc(SCc2cccc([N+](=O)[O-])c2)o1	-17	15%	37	?	6

High-throughput results as filed in PubChem BioAssay.
